These results are taken from PubChem BioAssay (Tox21).

Molecules are shown by their SMILES. Where “and” joins values, the source holds several entries; their conditions need not be identical. Equal entries are not always repeated. Records with an inconclusive call do not appear. Entries that show only a call come without a potency. Calls of active or inactive are those of the source. Calls follow the shape of the dose curve; as a rule, active = well fitted inhibition curve with a large enough effect in the repeat runs; inconclusive = weak or mixed curves; inactive = no such curve, though single readings can be large or run the other way.
Potency is read from the fitted curve at half-maximal effect.

The assay is described as follows: qHTS assay to identify small molecule antagonists of the thyroid receptor (TR) signaling pathway (AID 743065). Also: nearly all actives have a fitted effect of over 55% in size. Particulars: GH3.TRE-Luc, T3-stimulated luciferase inhibition, 23.5 h; series mostly up to 70.3 µM. An excerpt: U.S. Tox21 Program National Center for Advancing Translational Sciences [NCATS] NIH Chemical Genomics Center [NCGC] U.S. Environmental Protection Agency [EPA] National Institutes of Environmental Health Sciences [NIEHS] National Toxicology Program [NTP] U.S. Food and Drug Administration [FDA] Tox21 Assay Overview: Thyroid receptor (TR), a nuclear hormone receptor, plays an important role in development, proliferation, differentiation, metabolism, brain function, and cardiovascular system. […] To profile the Tox21 10K compound library in TR signaling, a cell-based GH3-TRE-Luc assay (GH3.TRE-Luc cell line, developed by the laboratory of Dr. Albertinka J. Murk, Wageningen University) was used to measure the inhibition of TR. GH3 (rat pituitary tumor) cells stably expressing a TR activity sensor consisting of two TR response elements and a luciferase reporter gene.
Tox21 Assay Protocol Summary: GH3.TRE-Luc cells were dispensed at 1500 cells/4 uL/well into 1536-well white solid bottom plates using a Multidrop Combi dispenser (Thermo Fisher Scientific Inc., Waltham, MA). After the assay plates were incubated at 37 C for 4 hours, 23 nL of library compound or DMSO controls was transferred to the assay plates by a pintool station (Kalypsys, San Diego, CA), followed by addition of 1 ul of T3 (1 nM, final concentration in the wells) to stimulate TR transactivation. The assay plates were incubated at 37 C for 23.5 h, and then 1 uL of CellTiter-Fluor reagent (Promega, Madision, WI) of measuring cytotoxicity was added to each well using a Bioraptr Flying Reagent Dispenser (FRD) workstation (Beckman Coulter, Indianapolis, IN, USA). The plates were incubated at 37 C and 5% CO2 for additional 30 min, and fluorescence intensity was measured by a ViewLux plate reader (PerkinElmer, Shelton, CT). For measuring luciferase reporter gene activity, 4 uL of ONE-Glo Luciferase Assay reagent (Promega) was added to each well using a Bioraptr FRD (Beckman Coulter), followed by 30 min incubation at room temperature. The luminescence intensity of plates was recorded by a ViewLux plate reader (PerkinElmer, Shelton, CT).
As to `COc1ccc(C)cc1[N+](=O)[O-]`, the Potency entry was “inactive”.
To `C=C1[C@H]2CC[C@@H]3[C@H]2C(C)(C)CCC[C@]13C` belongs “inactive”; to `CCCCC(CC)COC(=O)CCCCCCCCC(=O)OCC(CC)CCCC` (stereo not given), “inactive”; to `O=C(O)c1ccccc1Cl`, “inactive”.
With `CCOc1ccc(N)c([N+](=O)[O-])c1`, the Potency result was “inactive”.
To `O=[N+]([O-])c1ccc(NCCO)c(OCCO)c1` belongs “inactive”; to `C=C(C)C(=O)OCCOCC`, “inactive”; to `CN1CCC(=C2c3ccccc3Sc3ccccc32)CC1`, 8.41 µM (active).
For the compound `CCCCC(CC)COC(=O)COc1ccc(Cl)cc1Cl` (stereo not given), the Potency result was “inactive”.
The result for `CC1(c2ccccc2)OC(C(=O)O)=CC1=O` (stereo not given) reads “inactive”; that for `CCCCCCCCCc1ccc(OCCOCCO)cc1`, 18.8 µM (active).
To `CC(=O)OC[C@H]1O[C@@H](n2ncc(=O)[nH]c2=O)[C@H](OC(C)=O)[C@@H]1OC(C)=O` belongs “inactive”; to `C1CCCNCCC1`, “inactive”; to `NC(=O)C(c1ccccc1)(c1ccccc1)[C@@H]1CCN(CCc2ccc3c(c2)CCO3)C1`, 26.6 µM (active).
For `O=C1CCC(=O)O1`, the Potency entry was “inactive”.
In the case of `O=[N+]([O-])c1ccc2[nH]ncc2c1`, the Potency entry was “inactive”.
For `CC(=O)c1ccc2c(c1)N(CCCN(C)C)c1ccccc1S2`, the Potency was 10.1 µM (active).
The result for `COc1ccc(S(=O)(=O)N2C(=O)[C@@](c3ccccc3OC)(N3C[C@H](O)C[C@H]3C(=O)N(C)C)c3cc(Cl)ccc32)c(OC)c1` reads 68.6 µM (active); that for `CCC(Cl)CCC(Cl)C(Cl)CC(Cl)C(Cl)C(Cl)CCl` (stereo not given), “inactive”; that for `CC/C=C\CCOC(=O)CC`, “inactive”.
Take `OC[C@H]1O[C@@H](OCCc2ccc(O)cc2)[C@H](O)[C@@H](O)[C@@H]1O`: the Potency entry is “inactive”.
On to `Brc1c2ccccc2cc2ccccc12`, for which the Potency entry was “inactive”.
The result for `COc1cc(Cl)ccc1Oc1ccc(Cl)cc1Cl` reads 52.9 µM (active); that for `CC(=O)c1ccc2c(c1)N(CCCN1CCC(CCO)CC1)c1ccccc1S2`, 11.4 µM (active).
Turning to `CCCCCCCCCCCC(=O)OC[C@@H](O)[C@H]1OC[C@H](OCCO)[C@H]1OCCO`, the Potency entry is “inactive”.
`O=C(O)c1ccc(-n2nc(-c3ccccc3O)nc2-c2ccccc2O)cc1`: the Potency is 29.8 µM (active).
Regarding `C=CC(=O)OCCOCCOCCOCCOC(=O)C=C`, the Potency is 15.4 µM (active) and 27.1 µM (active).
The result for `NCc1ccccc1Sc1ccccc1CO` reads “inactive”; that for `CC(CSC(=O)c1ccccc1)C(=O)N1C[C@@H](Sc2ccccc2)C[C@H]1C(=O)O` (stereo not given in full), “inactive”.
To `CCOC(=O)Cc1cccc2ccccc12` belongs “inactive”; to `CC(CC=O)c1ccccc1` (stereo not given), “inactive”; to `CC(C)OC(=O)C(C)N(C(=O)c1ccccc1)c1ccc(F)c(Cl)c1` (stereo not given), 61.1 µM (active).
For `COC(C)(C)CCO`, the Potency entry was “inactive”.
To `CCOCC(O)COc1ccc(NC(=O)CC[S+](C)C)cc1` (stereo not given) belongs “inactive”; to `OCCNCc1ccccc1`, “inactive”.
To `c1cc(CCCc2ccncc2)ccn1` belongs “inactive”.
For the compound `CCO[Si](CCCCl)(OCC)OCC`, the Potency result is “inactive”.
The result for `NCC(=O)O` reads “inactive”.
With `C[C@H](CCC(=O)O)[C@H]1CC[C@H]2[C@@H]3CC[C@@H]4C[C@H](O)CC[C@]4(C)[C@H]3C[C@H](O)[C@]12C`, the Potency was 68.8 µM (active).
The result for `C#CCN(C)CCCOc1ccc(Cl)cc1Cl` reads “inactive”.
